These compounds were tested against Lysosomal acid glucosylceramidase (Homo sapiens) (UniProt P04062) (assay: Glucocerebrosidase-p2 (AID 348)). Details: purified GBA, blue fluorogenic substrate, 40 min; in the data active = potency below about 10 µM; inactive = the rest.
Excerpt: Beta-glucocerebrosidase catalyzes the hydrolysis of beta-glucocerebroside to glucose and ceramide. The inherited deficiency of beta-glucocerebrosidase results in Gaucher disease, which is characterized by a wide variety of symptoms including hepatosplenomegaly, anemia, thrombocytopenia, bony lesions and bone marrow infiltration with characteristic storage cells, known as Gaucher cells. There are also forms of the disorder affecting the central nervous system. Patients with the same genotypes can manifest with diverse clinical presentations and it is believed that improper folding and trafficking of beta-glucocerbrosidase may contribute to the phenotypes observed.
Low molecular weight molecules, acting as chaperones, may potentially restore trafficking of misfolded beta-glucocerebrosidase from the endoplasmic reticulum to the lysosomes, thereby enhancing functional lysosomal beta-glucocerebrosidase activity.
Using normal beta-glucocerebrosidase, an assay was developed to screen for small molecule inhibitors that could potentially act as molecular chaperones on the mutant forms [developed with NIH investigator Dr. Ellen Sidransky#s laboratory]. Two pro-fluorescent substrates were chosen for two screens against a small molecule library. One beta-glucocerebrosidase assay used Resorufin beta-D-Glucopyranoside (Marker Gene Technology Inc.), generating a red fluorescent product. The second assay used […] fluorescent product. The Km for the Resorufin beta-D-Glucopyranoside and Fluorescein di-beta-D-Glucopyranoside were determined to be 71.2 uM and 855 uM, respectively. The IC50 values of Conduritol B Epoxide, a known glucocerebrosidase inhibitor, were determined to be 87.5 uM and 117 uM, respectively. The use of two difference pro-fluorescent substrates in the screens helped to eliminate false positives. All compounds were screened in a titration series resulting in AC50s (e.g., IC50s or EC50s). Data normalization and AC50 calculations were accomplished using GeneData software.
NCGC Assay Protocol Summary
Both enzyme and substrate were diluted in buffer composed of 50mM citric acid/KH2PO4, 10mM sodium taurocholate and 0.01% tween-20 at pH 5.9. The final concentration of the enzyme was 0.2 nM in both assays. The compound library was titrated in 7 to 15 concentrations for the primary screens with a final concentration ranging from 0.6 nM to 50 uM. This particular assay protocol is for the "blue" substrate, and it was performed in 1536-well plate format as follows:
Blue fluorescence substrate assay:
1 uL substrate (final concentration of 80 uM)
Incubate at room temperature (RT) for 40 minutes
3 uL stop solution (1 M NaOH and 1 M glycine in water)
Read the plate in Viewlux plate reader (Ex=365(10) and Em=440(10)).
Potency is the fitted concentration of half-maximal effect.

Sequence of Lysosomal acid glucosylceramidase (Homo sapiens) (P04062 whole entry, looked up): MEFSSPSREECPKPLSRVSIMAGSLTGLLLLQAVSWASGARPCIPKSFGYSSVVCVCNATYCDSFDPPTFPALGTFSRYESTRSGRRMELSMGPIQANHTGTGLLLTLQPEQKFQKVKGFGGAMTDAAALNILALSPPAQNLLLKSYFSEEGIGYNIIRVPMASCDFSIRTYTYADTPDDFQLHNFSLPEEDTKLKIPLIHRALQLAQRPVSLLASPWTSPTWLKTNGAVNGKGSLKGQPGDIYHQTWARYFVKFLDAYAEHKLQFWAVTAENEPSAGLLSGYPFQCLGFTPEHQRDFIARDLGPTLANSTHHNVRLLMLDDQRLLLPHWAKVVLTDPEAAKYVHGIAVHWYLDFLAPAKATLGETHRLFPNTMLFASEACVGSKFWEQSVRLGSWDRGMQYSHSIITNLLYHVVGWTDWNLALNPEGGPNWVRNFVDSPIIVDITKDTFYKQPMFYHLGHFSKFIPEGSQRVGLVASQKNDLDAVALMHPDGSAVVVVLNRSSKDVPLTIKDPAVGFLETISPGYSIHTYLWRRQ

Potency, inactive:
CN1CCN(c2ncc3nc(CCc4ccccc4)c(=O)n(CCc4ccccc4)c3n2)CC1 > 11.4 µM
O=c1c(-c2cccc(F)c2)nc2cncnc2n1Cc1ccc(F)cc1 > 11.4 µM
Cc1nc2cnc(OCc3ccccc3)nc2n(CCc2ccccc2)c1=O > 11.4 µM
COc1ccc2[nH]cc(CCNc3ncncc3-c3ccc4c(c3)OCO4)c2c1 > 11.4 µM
CN(C)C(=O)c1ccc(-c2nc(N3CCOCC3)c3ccccc3n2)cc1 > 11.4 µM
N#Cc1ccccc1-c1ccc2ncnc(NCc3cccnc3)c2c1 > 11.4 µM
Clc1ccccc1-c1nc(-n2ccnc2)c2ccccc2n1 > 11.4 µM
COc1ccc2[nH]cc(CCNc3ncnc4ccc(-c5ccccc5OC)cc34)c2c1 > 11.4 µM
COc1ccc2[nH]cc(CCNc3cc(-c4cccc(C#N)c4)ncn3)c2c1 > 11.4 µM
CCOc1ccc2nc3cc(N=Nc4ccc(N)nc4N)ccc3c(N)c2c1 > 11.4 µM
Cn1cc(-c2nc3cnc(N4CCNCC4)nc3n(CCc3ccccc3)c2=O)c2ccccc21 > 11.4 µM
COc1ccccc1CNc1ncncc1-c1ccccc1Cl > 11.4 µM
N=C(N)c1ccc(N=Nc2c(O)ccc3c2[nH]c2ccccc23)cc1 > 11.4 µM
COCCn1c(=O)c(-c2cccc(C#N)c2)nc2cnc(Oc3cccc(Cl)c3)nc21 > 11.4 µM
Cn1c(=O)c(-c2ccccc2)nc2cnc(N3CCOCC3)nc21 > 11.4 µM
COc1ccc(Oc2ncc3nc(-c4cccc(C#N)c4)c(=O)n(Cc4cccc(OC)c4)c3n2)cc1 > 11.4 µM
c1ccc(CNc2nc(-c3cccnc3)nc3ccccc23)cc1 > 11.4 µM
Cc1cnc(CNc2ncnc3ccc(-c4ccccc4Cl)cc23)cn1 > 11.4 µM
COc1cccc(-c2cncnc2NCCc2c[nH]c3ccc(OC)cc23)c1 > 11.4 µM
COc1ccc(-c2nc3cnc(N4CCN(C)CC4)nc3n(CCc3ccccc3)c2=O)cc1 > 11.4 µM
COCCn1c(=O)c(CCc2ccccc2)nc2cncnc21 > 11.4 µM
COc1cccc(Nc2ncc3ncc(=O)n(Cc4ccc(F)cc4)c3n2)c1 > 11.4 µM
CN(C)c1ncc2nc(CCc3ccccc3)c(=O)n(Cc3cccs3)c2n1 > 11.4 µM
N#CCCn1c(=O)c(-c2ccc(Cl)cc2)nc2cnc(N3CCOCC3)nc21 > 11.4 µM
Cc1nc2cnc(Oc3cccc(Cl)c3)nc2n(Cc2ccc(F)cc2)c1=O > 11.4 µM
COc1cccc(Nc2ncc3nc(-c4ccc(F)cc4)c(=O)n(CCC#N)c3n2)c1 > 11.4 µM
Clc1ccccc1NN(Cc1ccncc1)c1ccccc1Cl > 11.4 µM
Cc1cnc(CNc2ncnc3ccc(-c4ccc(N(C)C)cc4)cc23)cn1 > 11.4 µM
COc1ccc(CNc2nc(-c3cccnc3)nc3ccccc23)c(OC)c1 > 11.4 µM
N#CCCn1c(=O)c(-c2cccc(C#N)c2)nc2cnc(Oc3cccc(Cl)c3)nc21 > 11.4 µM
O=C(c1cnccn1)N1CCC[C@@]2(CCN(c3cccc(-c4ccccc4)c3)C2)C1 > 11.4 µM
Cc1nc2cnc(N3CCOCC3)nc2n(CCc2ccccc2)c1=O > 11.4 µM
COc1ccc(Oc2ncc3nc(CCc4ccccc4)c(=O)n(CCC#N)c3n2)cc1 > 11.4 µM
N#Cc1cccc(-c2nc(NCCN3CCOCC3)c3ccccc3n2)c1 > 11.4 µM
COc1cccc(-c2nc(N(C)C)c3ccccc3n2)c1 > 11.4 µM
CN(C)c1ncc2nc(CCc3ccccc3)c(=O)n(-c3ccccc3)c2n1 > 11.4 µM
COc1ccccc1CNc1nc(-c2ccc(C(=O)N(C)C)cc2)nc2ccccc12 > 11.4 µM
COc1ccc(-n2c(=O)c(-c3cccs3)nc3cnc(N4CCN(C)CC4)nc32)cc1 > 11.4 µM
COc1ccccc1CNc1ncncc1-c1ccc2c(c1)OCO2 > 11.4 µM
COCCn1c(=O)c(-c2ccccc2)nc2cnc(Oc3cccc(Cl)c3)nc21 > 11.4 µM

From PubChem BioAssay (NCATS)
